Assay results taken from publication PMC12431657, “Discovery and mechanistic insights of dibenzoylmethane as a broad spectrum inhibitor of coronavirus” (PLOS Pathogens, 2025).
Where two headings read alike, the source gives them in different places. Out of some 3,300 compounds screened, about 95 (3%) showed an effect of 50% or more. Many of the other results were omitted from the sample, so strong results are more common in it than they were.

Test system: HCoV-229E
Set-up: species or system Huh-7; HTS, protection from HCoV-229E induced cell death, luminescent cell viability (CellCounting-Lite 2.0), inhibition rate

SMILES: C[C@]12CC[C@@H](O)C[C@H]1CC[C@@H]1[C@@H]2CC[C@]2(C)C(=O)CC[C@@H]12 [Etiocholanolone]
- 229E Inhibition rate (24 h, 10 µM; inhibitor): 13.1%

SMILES: C[C@]12CC[C@@H](O)C[C@@H]1CC[C@@H]1[C@@H]2CC[C@]2(C)C(=O)CC[C@@H]12 [Androsterone]
- 229E Inhibition rate (24 h, 10 µM; inhibitor): 52.3%

SMILES: C[C@]12CC[C@H](O)C[C@@H]1CC[C@@H]1[C@@H]2CC[C@]2(C)C(=O)CC[C@@H]12 [Epiandrosterone]
- 229E Inhibition rate (24 h, 10 µM; inhibitor): 29.3%

SMILES: COc1cc2cc(c1Cl)N(C)C(=O)C[C@H](OC(=O)C(C)C)[C@]1(C)O[C@@H]1[C@H](C)[C@@H]1C[C@@](O)(NC(=O)O1)[C@H](OC)/C=C/C=C(\C)C2 [Ansamitocin P-3]
- 229E Inhibition rate (24 h, 10 µM; inhibitor): 22.8%

SMILES: CN(C)NC(=O)CCC(=O)O [Daminozide]
- 229E Inhibition rate (24 h, 10 µM; inhibitor): 12.3%

SMILES: NC(=O)Cc1ccccc1 [2-Phenylacetamide]
- 229E Inhibition rate (24 h, 10 µM; inhibitor): 20.1%

SMILES: NC(=O)NCCCC[C@H](N)C(=O)O [L-Homocitrulline]
- 229E Inhibition rate (24 h, 10 µM; inhibitor): 20.7

SMILES: CC(C)(C)[C@]1(O)C[C@@H]2OC(=O)C[C@@]23C(=O)O[C@@H]2OC(=O)[C@H](O)[C@]213 [Bilobalide]
- 229E Inhibition rate (24 h, 10 µM; inhibitor): 54.8%

SMILES: C/C=C/C#CC#C/C=C/c1ccco1 [Atractylodin]
- 229E Inhibition rate (24 h, 10 µM; inhibitor): 10.3%

SMILES: C[C@@H]1CC[C@@]2(OC1)O[C@H]1[C@@H](O)[C@H]3[C@@H]4CC[C@H]5C[C@@H](O[C@@H]6O[C@H](CO)[C@H](O[C@@H]7O[C@H](CO)[C@@H](O)[C@H](O[C@@H]8OC[C@@H](O)[C@H](O)[C@H]8O)[C@H]7O[C@@H]7O[C@H](CO)[C@H](O)[C@H](O[C@@H]8O[C@H](CO)[C@@H](O)[C@H](O)[C@H]8O)[C@H]7O)[C@H](O)[C@H]6O)[C@H](O)C[C@]5(C)[C@H]4CC[C@]3(C)[C@H]1[C@@H]2C [Digitonin]
- 229E Inhibition rate (24 h post infection, 1 h compound pre-incubation; 10 µM; inhibitor): 13.7%

SMILES: CCN1C[C@]2(C)CC[C@H](OC)[C@@]34C1[C@]1(OCO[C@@]15C[C@H](OC)[C@H]1C[C@]3(O)[C@@H]5[C@H]1OC)[C@@H](OC(C)=O)[C@H]24 [Deltaline]
- 229E Inhibition rate (24 h, 10 µM; inhibitor): 2.6%

SMILES: CN1Cc2c(ccc3c2OCO3)[C@@H]2[C@H]1c1cc3c(cc1C[C@@H]2O)OCO3 [Chelidonine]
- 229E Inhibition rate (24 h, 10 µM; inhibitor): 12.4%

SMILES: CO[C@@H]1C[C@H](O[C@H]2CC[C@@]3(C)[C@H](CC[C@@]45O[C@@]46CC[C@H](C4=CC(=O)OC4)[C@@]6(C)CC[C@H]35)C2)O[C@H](C)[C@@H]1O [Adynerin]
- 229E Inhibition rate (24 h, 10 µM; inhibitor): 9.5%

SMILES: CO[C@H]1C[C@H](O[C@H]2CC[C@]3(C)[C@H]4CC[C@]5(C)[C@@H](C6=CC(=O)OC6)CC[C@]5(O)[C@@H]4CC[C@]3(O)C2)O[C@H](C)[C@H]1O[C@@H]1O[C@H](CO)[C@@H](O)[C@H](O)[C@H]1O [Periplocin]
- 229E Inhibition rate (24 h, 10 µM; inhibitor): 25

SMILES: C[C@H]1O[C@@H](O[C@H]2CC[C@@]3(C)[C@H](CC[C@@H]4[C@@H]3C[C@@H](O)[C@]3(C)[C@@H](C5=CC(=O)OC5)CC[C@]43O)C2)C[C@H](O)[C@@H]1O[C@H]1C[C@H](O)[C@H](O[C@H]2C[C@H](O)[C@H](O[C@@H]3O[C@H](CO)[C@@H](O)[C@H](O)[C@H]3O)[C@@H](C)O2)[C@@H](C)O1 [Deslanoside]
- 229E Inhibition rate (24 h, 10 µM; inhibitor): 55.1

SMILES: CC(C)=CCCC1=CC(=O)c2c(O)ccc(O)c2C1=O [Deoxyshikonin]
- 229E Inhibition rate (24 h, 10 µM; inhibitor): 9.8%

SMILES: CC1(C)[C@H]2O[C@H]2[C@H]2[C@](C)(O)[C@@H]3CC[C@@H]4[C@@H](O)[C@@]3(C[C@@H](O)[C@@]21O)C[C@@]4(C)O [Rhodojaponin III]
- 229E Inhibition rate (24 h, 10 µM; inhibitor): 46.8%

SMILES: CC(C)[C@@H]1NC(=O)[C@H](C)OC(=O)[C@@H](C(C)C)NC(=O)[C@@H](C(C)C)OC(=O)[C@H](C(C)C)NC(=O)[C@H](C)OC(=O)[C@@H](C(C)C)NC(=O)[C@@H](C(C)C)OC(=O)[C@H](C(C)C)NC(=O)[C@H](C)OC(=O)[C@@H](C(C)C)NC(=O)[C@@H](C(C)C)OC1=O [Valinomycin]
- 229E Inhibition rate (24 h, 10 µM; inhibitor): 90.8%

SMILES: COC1=CC(=O)O[C@@H](/C=C/c2ccccc2)C1 [(+)-Kavain]
- 229E Inhibition rate (24 h, 10 µM, inhibitor): 9.8%

SMILES: COC(=O)[C@]12OC[C@]34[C@H]([C@@H](O)[C@@H]1O)[C@@]1(C)CC(=O)C(O)=C(C)[C@@H]1C[C@H]3OC(=O)[C@H](OC(=O)/C=C(\C)C(C)(C)OC(C)=O)[C@@H]24 [Bruceantinol]
- 229E Inhibition rate (24 h, 10 µM; inhibitor): 0%
